FAK inh = FAK kinase inhibitors, primary screen, biochemical. Focal adhesion kinase 1 (Homo sapiens), Q05397. biochemical FAK kinase activity assay. inhibition, %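 (tested at 7 µM)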. 97,000 tested, 0.84% active. AID 727, 2007; in the data active = inhibition above about 19%;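 also: 0% = DMSO and 100% = reference compound high control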
Target sequence (Q05397 whole entry, looked up): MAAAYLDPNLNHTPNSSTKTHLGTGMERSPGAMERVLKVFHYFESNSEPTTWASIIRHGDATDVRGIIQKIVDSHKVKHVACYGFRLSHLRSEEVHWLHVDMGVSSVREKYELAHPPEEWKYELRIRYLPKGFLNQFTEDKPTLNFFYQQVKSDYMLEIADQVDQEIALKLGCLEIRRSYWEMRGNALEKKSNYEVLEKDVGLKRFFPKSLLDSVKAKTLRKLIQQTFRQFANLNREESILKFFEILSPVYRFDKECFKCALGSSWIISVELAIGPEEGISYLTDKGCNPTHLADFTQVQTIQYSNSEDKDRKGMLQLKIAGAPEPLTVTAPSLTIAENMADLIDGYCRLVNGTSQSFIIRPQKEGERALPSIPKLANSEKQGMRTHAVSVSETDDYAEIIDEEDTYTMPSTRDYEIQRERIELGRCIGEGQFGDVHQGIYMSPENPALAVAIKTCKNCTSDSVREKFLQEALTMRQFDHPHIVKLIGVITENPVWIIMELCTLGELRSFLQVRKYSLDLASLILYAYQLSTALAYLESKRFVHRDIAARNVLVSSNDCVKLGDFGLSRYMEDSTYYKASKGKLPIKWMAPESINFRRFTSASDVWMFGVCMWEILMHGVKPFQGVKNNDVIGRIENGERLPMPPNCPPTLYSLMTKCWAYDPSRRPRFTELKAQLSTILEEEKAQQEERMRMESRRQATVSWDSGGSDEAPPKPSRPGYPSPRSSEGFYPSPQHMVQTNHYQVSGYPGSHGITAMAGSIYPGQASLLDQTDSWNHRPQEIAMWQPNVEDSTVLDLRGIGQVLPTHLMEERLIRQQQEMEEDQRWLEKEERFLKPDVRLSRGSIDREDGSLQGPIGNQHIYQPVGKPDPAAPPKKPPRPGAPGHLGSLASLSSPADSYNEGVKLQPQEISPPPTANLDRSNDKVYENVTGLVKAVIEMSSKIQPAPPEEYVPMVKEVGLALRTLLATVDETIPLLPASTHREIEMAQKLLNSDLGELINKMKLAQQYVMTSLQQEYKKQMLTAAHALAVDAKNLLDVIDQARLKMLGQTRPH
ERa SRC1 pot = enhancers of ERα–SRC-1 coactivator binding, primary screen, biochemical, TR-FRET, ERα LBD, low estradiol; 86,000 tested, 1.3% active; coactivator binding (% of control), % at 25.6 µM; TR-FRET ERalpha-LBD/SRC-Cy5 coactivator binding, 2 h; 100 = basal binding, no effect; Estrogen receptor (Homo sapiens), P03372; AID 639, 2007; in the data active = activity above about 200%;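 also: binding measured in presence of low estradiol as agonist stimulus; 0% = peptide alone without receptor and 100% = receptor with peptide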
ERa SRC1 inh = ERα–SRC-1 coactivator interaction inhibitors, primary screen, biochemical, TR-FRET, ERα LBD, estradiol-bound; Estrogen receptor (Homo sapiens), P03372; TR-FRET ER-alpha LBD / SRC-1 peptide; AID 629, 2007; inhibition, % at 25.6 µM; 86,000 tested, 1.7% active; in the data active = inhibition above about 50%;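 also: 0% = receptor plus peptide control and 100% = peptide only without receptor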
Smad3 FoxH1 inh = Smad3/FoxH1 peptide binding inhibitors, primary screen, biochemical, TR-FRET; 88,000 tested, 0.29% active; Mothers against decapentaplegic homolog 3 (Homo sapiens), P84022; TR-FRET Smad3/Dy647-FoxH1 peptide binding, europium anti-His; inhibition, % at 25 µM;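 active = compounds that reduce the energy-transfer binding signal between the protein and its labelled peptide by more than half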;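 also: 0% = Smad3 plus labelled peptide maximal FRET and 100% = peptide-only background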
ERb coact inh = inhibitors of ERβ-SRC1 coactivator interaction, primary screen, biochemical, TR-FRET, ERβ LBD, SRC-1 peptide | AID 633, 2007 | 86,000 tested, 1.3% active | Estrogen receptor beta (Homo sapiens), Q92731 | TR-FRET ER-beta LBD / SRC1-Cy5 peptide binding; receptor agonist-loaded with 1 µM estradiol | inhibition, % at 25.6 µM;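 active = compounds whose percent inhibition of the receptor-coactivator binding signal exceeds about 50% in the single-dose screen, limit read from the data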;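 also: 0% = receptor plus peptide wells without compound and 100% = peptide-only wells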
Active calls of the source: *; / = no result shown; [ ] = dose if it differs, or a comment. Compounds with a hit are over-represented: about 3.3% of the library has one in this group of screens.

SMILES	FAK inh	ERa SRC1 pot	ERa SRC1 inh	Smad3 FoxH1 inh	ERb coact inh
CN1CCN(c2ccc(NC(=O)c3cccc(OCc4ccccc4)c3)cc2)CC1	12.1	42.4	37.4	12.6	61.8*[fluorescence artefact?]
O=C(O)c1ccccc1C(=O)Nc1nccs1	-1.6	/	/	/	/
CCOC(=O)c1cnn(-c2nc(C)nc3sc4c(c23)CCC4)c1N	/	119.3	20.5	1.7	6.2
CCOc1ccc(-c2cc(CCCC(=O)NCc3ccco3)no2)cc1	/	204.1*	-42.7	-1.7	-1.6
CCOC(=O)c1[nH]c(C)c(CN(CCc2ccccc2)C(=O)CCC(=O)O)c1C	-1.7	104.1	-10.4	3.6	-8.3
Cc1nc(-n2ncc(C#N)c2N)c2c3c(sc2n1)CCC3	5.0	208.2*[fluorescence artefact?]	66.8*[fluorescence artefact?]	12.4	54.7*[fluorescence artefact?]
CSc1ccccc1C(=O)Nc1nccs1	0.4	121.4	75.6*[fluorescence artefact?]	14.3	-0.9
CCCCc1nc2sc3c(SCC(=O)NCc4ccco4)ncnc3c2c2c1CCC2	-62.1	575.5*[fluorescence artefact?]	34.4	30.1	42.6
c1ccc(CCCNc2nnnc3ccccc23)cc1	/	/	/	2.0	/
COc1cccc(CN(C)CC(=O)NC(=O)NCc2ccco2)c1	6.8	102.9	57.5*[fluorescence artefact?]	-8.0	38.7
COc1cccc2sc(N3CCN(c4nc5ccccc5s4)CC3)nc12	12.5	236.3*	49.3	4.0	29.9
Cn1c(C[C@@H](O)c2nc3ccccc3n2C)nc2ccccc21	/	/	/	35.5	/
N#Cc1c(NC(=O)c2ccc(Cn3cc(Br)cn3)o2)sc2c1CCCCC2	-1.1	106.4	5.0	-3.6	18.2
CC(=O)c1c(C)oc2ccc(NS(=O)(=O)c3ccc(O)c(C(=O)O)c3)cc12	-6.0	62.0	13.8	-4.3	31.2
O=C(O)CCCNc1cc(N2CCC3(CC2)OCCO3)c2noc3c2c1C(=O)c1ccccc1-3	0.6	41.1	27.2	98.2*[fluorescence artefact?]	87.7*[fluorescence artefact?]
CC1(C)CC(=O)C(C=NCCN2CCN(CCc3ccccc3)CC2)=C(O)C1	0.4	110.5	-18.4	3.0	-9.6
O=C(O)CCC(=O)N1CCN(c2ccc(C(=O)c3ccc(F)cc3)cc2)CC1	-0.4	249.3*	12.9	3.0	-6.6
CCn1c(SCC(=O)Nc2ccc(C(=O)OC)cc2)nnc1-c1cccs1	1.9	304.4*[fluorescence artefact?]	-1.7	-56.7	10.4
Cn1c(=O)c2[nH]c(CCNC(=O)c3ccccc3)nc2n(C)c1=O	/	/	/	-1.3	/
O=C(O)CCCCn1cnc2c(=S)nc[nH]c21	/	/	/	51.6*	/
CC(C)CO[C@H](c1ccc2c(c1)OCO2)[C@H](C)Br	/	/	/	4.5	/
CCCCOc1ccc(CNC(=S)N/N=C/c2ccc(OC)c(OC)c2)cc1	-2.7	/	/	/	/
Cc1c(C(=O)OCCOC(C)C)[nH]c2c1C(=O)CC(c1ccco1)C2 (stereo not given)	/	123.1	33.0	10.5	28.9
O=C(CSc1ncnc2sc3c(c12)CCCC3)N1CCC(c2noc3ccc(F)cc23)CC1	4.2	354.9*[fluorescence artefact?]	28.9	4.7	65.7*[fluorescence artefact?]
O=C1c2ccccc2-c2onc3ccc(NCc4ccco4)c1c23	/	22.6	11.4	-13.3	28.6
SMILES	FAK inh	ERa SRC1 pot	ERa SRC1 inh	Smad3 FoxH1 inh	ERb coact inh
Cc1cc2cc(CNC(=O)c3ccc(S(=O)(=O)N4CCCCC4)cc3)ccc2n1C	-28.2	404.3*[fluorescence artefact?]	22.6	15.8	45.9
CCN=C(N)CSS(=O)(=O)O	/	/	/	4.7	/
Cc1ccc(-[n+]2cc(=O)o[nH]2)cc1	/	/	/	-3.4	/
COCCOC(=O)c1[nH]c2c(c1C)C(=O)CC(c1ccc(N(C)C)cc1)C2 (stereo not given)	9.7	93.8	0.2	8.9	-0.2
Cc1ccc(S(=O)(=O)Cc2ccc(C(=O)N3CCCCCC3)o2)cc1	-3.4	100.8	4.7	-6.7	8.1
O=[N+]([O-])c1cccc(/C=N/Nc2ccc3ccccc3n2)c1O	/	/	/	4.4	/
CC(C)c1cc(C(F)(F)F)nc(NNc2nc(C(C)C)cc(C(F)(F)F)n2)n1	/	/	/	16.5	/
O=C(O)C[n+]1ccccc1	/	/	/	8.1	/
C[C@@](N)(Cc1c[nH]c2ccccc12)C(=O)O	/	/	/	1.9	/
CC1(C)C(=O)C2(CCCCC2)C(=O)OC1c1ccc(O)cc1 (stereo not given)	1.4	218.5*	-7.3	-10.4	-6.1
COc1ccc(CC(=O)Nc2ccc(-c3noc(-c4cccc(OC)c4)n3)cc2)cc1	1.4	287.4*[fluorescence artefact?]	37.6	-17.2	49.6
CN(C(=O)c1ccc2c(=O)n3c(nc2c1)CCCCC3)c1ccccc1	4.1	92.1	7.8	-0.4	11.5
Cc1ccc(Nc2nc(N)nc(CSc3nnnn3-c3ccccc3)n2)cc1	9.2	218.5*[fluorescence artefact?]	61.8*[fluorescence artefact?]	-1.9	48.1
CCOC(=O)C1C(c2cccs2)NC(=O)NC1(O)C(F)(F)F (stereo not given)	-2.4	527.4*[fluorescence artefact?]	-2.3	7.3	-1.4
O=C(Cc1cn2ccsc2n1)OCc1nc2ccccc2s1	4.3	36.9	64.0*	11.8	63.6*[fluorescence artefact?]
Cn1nc(CC(=O)NC2CCCCCCCCCCC2)c2ccccc2c1=O	8.5	49.7	90.6*[fluorescence artefact?]	-13.8	54.5*[fluorescence artefact?]
Cc1cc(C)c(S(=O)(=O)N2CCCCC2)c(C)c1-n1ncnn1	3.6	110.9	2.7	1.9	0.6
COc1ccc(C2C(C#N)=C(C)NC3=C2C(=O)c2ccccc23)cc1 (stereo not given)	1.9	126.4	6.7	12.5	3.1
S=C(Nc1ccc2c(c1)Cc1ccccc1-2)Nc1ccc2c(c1)Cc1ccccc1-2	/	/	/	-168.5	/
CCOC(=O)c1ccc(NC(=O)CCOc2ccccc2)cc1	-1.0	659.2*[fluorescence artefact?]	-1.3	-1.0	-3.4
COCCOC(=O)C1=C(C)NC(=O)N(C(C)=O)C1c1ccc(Cl)cc1 (stereo not given)	7.7	106.8	9.9	-15.0	10.0
Cc1cc(Cc2cc(C)c(N)cc2N)c(N)cc1N	/	/	/	102.1*	/
O=C(CSc1nnc2scc(-c3ccccc3)n12)c1ccc2c(c1)OCCO2	1.6	436.9*[fluorescence artefact?]	-26.2	3.7	3.1
COc1ccc(C(=O)Nc2nccs2)cc1OC	/	109.9	3.6	1.2	2.0
O=C(CSc1ncnc2c1oc1ccccc12)N1CCCc2ccccc21	-1.6	202.2*[fluorescence artefact?]	33.2	16.4	39.1
SMILES	FAK inh	ERa SRC1 pot	ERa SRC1 inh	Smad3 FoxH1 inh	ERb coact inh
CCCNC(=O)C(=O)Nc1ccc(N(C)C)cc1	2.6	104.7	-2.3	90.9*[fluorescence artefact?]	-5.1
CCn1c(SCC(=O)NCC(=O)Nc2ccc(F)cc2)nnc1-c1cccs1	-3.3	103.4	-8.6	-3.1	1.2
O=C(OCc1cc(=O)n2c(n1)sc1ccccc12)c1ccc2c(=O)n3c(nc2c1)CCC3	/	29.0	79.0*[fluorescence artefact?]	8.2	49.1
COc1ccc(-c2nnc(SCC(=O)/C(C#N)=C(\C)N)o2)cc1	0.2	63.4	56.0*	2.9	74.9*
CCOc1ccc(C(=O)NCCn2cc(SCC(=O)Nc3cc(C)on3)c3ccccc32)cc1	-5.7	155.1	11.7	1.1	0.2
Cc1nn(C(=O)c2cccs2)c(C)c1CN1C(=O)c2ccccc2C1=O	3.3	127.6	5.8	1.6	-12.6
COc1ccccc1-n1c(SCC(=O)NC2CCCCC2)nc2c(c1=O)SCC2	3.4	696.6*	4.3	-2.5	0.9
CCCc1nc(SCC(=O)Nc2ccc(N3CCOCC3)cc2)c2ccccc2n1	10.1	95.8	-29.6	-10.9	-1.3

Compound activity: PubChem BioAssay, several laboratories
